Legend:
[1] = target: T1, Aspartate--tRNA(Asp/Asn) ligase (Mycobacterium tuberculosis (strain ATCC 25618 / H37Rv)) (UniProt P9WFW3); test: Assay for Asp RNA synthetase-1 from Mycobacterium tuberculosis; format: functional; set-up: scale not given: direction of the effect not stated beside the values; conditions: 30 µM; further: in the data most compounds retested in dose-response had high values
T1 sequence (whole entry): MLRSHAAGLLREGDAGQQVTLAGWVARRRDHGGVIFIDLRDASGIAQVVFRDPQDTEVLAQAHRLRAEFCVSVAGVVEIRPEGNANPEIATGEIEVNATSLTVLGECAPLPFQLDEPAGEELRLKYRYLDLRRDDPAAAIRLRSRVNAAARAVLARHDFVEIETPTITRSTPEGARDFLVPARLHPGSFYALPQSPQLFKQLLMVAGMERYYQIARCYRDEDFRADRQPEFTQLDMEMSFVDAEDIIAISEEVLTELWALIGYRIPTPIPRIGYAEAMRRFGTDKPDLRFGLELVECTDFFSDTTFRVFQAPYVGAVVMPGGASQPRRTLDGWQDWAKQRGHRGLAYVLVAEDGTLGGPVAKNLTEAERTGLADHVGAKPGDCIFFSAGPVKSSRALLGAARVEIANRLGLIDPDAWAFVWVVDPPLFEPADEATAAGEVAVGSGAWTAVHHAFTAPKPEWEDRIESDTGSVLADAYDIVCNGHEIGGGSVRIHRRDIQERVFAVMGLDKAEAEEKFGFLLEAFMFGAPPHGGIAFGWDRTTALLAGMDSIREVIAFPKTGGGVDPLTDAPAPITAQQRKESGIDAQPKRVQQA

[2] = target: Shiga toxin 2 (Escherichia coli O157:H7) (UniProt P09385+P09386); test: E. coli 0.157:H7 Shiga Toxin SOP - stx2 screening assay; format: functional; set-up: scale not given: direction of the effect not stated beside the values; conditions: 30 µM

SMILES	Percent Effect [1] [%]	Percent Effect [2] [%]
Cc1nn(C)c(C)c1CC(=O)N1CCC(N(C)c2cccnn2)CC1	-4.15	27.2
N#Cc1cc(NS(=O)(=O)c2ccc(C(=O)O)cc2F)ccc1F	2.89	9.05
CCN(CC1CCOC1)C(=O)c1ccccc1N1CCOCC1 (centres undefined)	-0.562	23.4
O=C(CC1CCCCC1)N1CCN(C(=O)NCc2ccccn2)CC1	2.1	20.8
CCOc1ncccc1C(=O)NCCN(CC)C1CC1	0.335	9.33
CCc1csc(C2CCCN(C(=O)c3ccnc(N(C)C)c3)C2)n1 (centres undefined)	1.86	-14.7
COc1ncccc1CNC(=O)c1cccnc1O	-1.39	-17.1
COc1ccc(CCNC(=O)C2CCC(Cn3cnnn3)CC2)cc1 (centres undefined)	-2.03	-4.05
CCc1n[nH]c(C2CN(C(=O)c3ncoc3C(C)C)CCO2)n1 (centres undefined)	2.8	-12.1
O=C(C(CNCc1ccsc1)c1ccccc1)N1CCOCC1 (centres undefined)	4.13	-22.6
Cn1nc(C2CN(C(=O)c3cscn3)C2)c2nccnc21	2.04	8.15
COc1ccc(C2C3=C(COC3=O)Nc3[nH]nc(C)c32)cc1OC (centres undefined)	-2.61	-21.4
COc1ccc(OCc2sc(C3(O)CCCNCC3)nc2C)cc1 (centres undefined)	5.08	7.21
Cc1cc(F)ccc1CNCCn1cccn1	-3.06	13
CCOC[C@@H]1CCC[C@@]12CN(Cc1nccs1)CCO2	-0.28	13.3
NC(=O)c1cc(C2CCCN(C(=O)CCc3cscn3)C2)n[nH]1 (centres undefined)	-4.07	-14.1
CC(C)C1CN(c2ncccn2)CCC(=O)N1Cc1ccc(F)cc1 (centres undefined)	3.51	3.8
Cc1cnn(CC2CCCCN2Cc2nc(-c3ccoc3)no2)c1 (centres undefined)	2.91	26.6
O=C(c1ccc[nH]1)N1C[C@H]2CC[C@@H]1CN(C1Cc3ccccc3C1)C2	2.83	10.5
COc1nc(C)cc(C)c1CNC(=O)N(C)Cc1cnn(C)c1	4.2	6.51
COC(=O)c1cccn1C1CCN(Cc2ccccc2)CC1	0.995	-6.65
Cc1cnn(CC2CCCN2Cc2coc(-c3cccs3)n2)c1 (centres undefined)	1.41	4.89

SMILES	Percent Effect [1] [%]	Percent Effect [2] [%]
COC[C@H]1CCC[C@]12CN(CCc1ccccc1)CCO2	-1.02	-22
CN(C)S(=O)(=O)N1C[C@H](Oc2cccnc2)[C@H]2OCCC[C@H]21	2.32	-12
Cc1nc(N2CCOCC2)nc2c1CCN(C(=O)NC1CCCC1)CC2	2.29	-52.5
Cc1ccc(CN(C)CC(=O)NC2(C)CCS(=O)(=O)C2)cc1 (centres undefined)	1.84	-25.3
c1cncc(COCc2nnc3n2CCN(Cc2ccsc2)C3)c1	-0.684	-54.6
c1cnc(N2CCOCC3(CCCN(CC4CC4)C3)C2)cn1 (centres undefined)	0.0873	-8.06
Cc1noc([C@@H]2CC[C@@H]3[C@@H](CCN3S(=O)(=O)c3cccnc3)O2)n1	0.127	-18.4
C=Cc1ccc(C(=O)N2CCCC(Nc3ccc(F)cc3)C2)cc1 (centres undefined)	-0.502	-4.33
O=C(CN1CCN(CC(O)C2CC2)CC1)NCc1ccc(F)cc1 (centres undefined)	-0.889	-4.46
Cc1noc(CCCC(=O)NC(C)c2ccccn2)n1 (centres undefined)	-1.28	16
CCN(CC)C(=O)c1nnn(-c2ccc(C)cc2)c1C1CC1	-1.37	-1.32
CSCC(CCO)NC(=O)Nc1cccc(Br)c1 (centres undefined)	8.05	-15.3
Cc1ccc(CN2C[C@@H]3COC[C@H](NS(C)(=O)=O)[C@@H]3C2)o1	3.2	-0.0539
CCn1cnnc1CNC(=O)CCC(=O)c1ccc2c(c1)OCCO2	4.55	13.7
Cc1cc(C)c(CNC(=O)N(C)CC2CCCCO2)c(=O)[nH]1 (centres undefined)	2.7	28.8
Cc1ccc(CC(=O)N2CCCC(c3nc(C)cs3)C2)cn1 (centres undefined)	2.77	7.66
CCc1ccc(C(=O)Nc2ccc(CC3CC(=O)NC3=O)cc2)cc1 (centres undefined)	7.7	-36.3
CC(Cn1ccnc1)NC(=O)NCCNC(=O)C(C)C (centres undefined)	1.08	11.8
CC(C)c1nn(C)c(Cl)c1CNCC(O)c1cccc(F)c1 (centres undefined)	-0.173	10.3
Cc1cc(NC(=O)CN2CCc3nn(C)c(=O)cc3C2)on1	11.6	-13.1
O=C1[C@@H]2CCN(Cc3ccoc3)C[C@@H]2OCCN1Cc1cccnc1	-0.368	-11.5
Fc1cnc(N2CCOCC3(CCCN(c4nncs4)C3)C2)nc1 (centres undefined)	-3.89	6.61

SMILES	Percent Effect [1] [%]	Percent Effect [2] [%]
Cc1ccc(S(=O)(=O)N2CCC3(CC(C(=O)NCC4CC4)=NO3)C2)cc1 (centres undefined)	10.8	14.7
Cc1cnn(CC(C)NCc2csc(-c3ccsc3)n2)c1 (centres undefined)	-7.44	-28
COc1cccc(CCC(=O)N2CCCCC2Cn2cccn2)c1 (centres undefined)	1.44	22.5
CC(=O)Nc1nc(C(=O)N2CCCC(n3nc(C)cc3C)C2)cs1 (centres undefined)	-0.815	10.8
Cc1cccc(Cn2ccc(NS(C)(=O)=O)n2)c1	6.96	-21.6
CCc1nc2n(n1)CC(NCc1ccnc(-c3ccccc3)n1)CC2 (centres undefined)	-7.45	5.5
CC(C)(C)n1cc(C(=O)N2CCN(Cc3ccccc3F)CC2)cn1	-1.61	20.1
O=C(COc1coc(CN2CCOCC2)cc1=O)c1ccc(Cl)cc1	4.37	-57.8
Cc1ccc(N2CCCN(C(=O)c3cc(Cl)c[nH]3)CC2)nn1	-1.03	-26.5
Cc1csc(Nc2cc(C3CCCCN3C)nc(C)n2)n1 (centres undefined)	-2.66	-11.8
CC(Cn1cncn1)NCc1nncn1C1CCCCC1 (centres undefined)	-4.88	2.43
CC1(C)CC(N2Cc3nc(N4CCOCC4)ncc3C2=O)CC(C)(C)N1	-4.82	-59.4
CNc1cc(N2CCCC2CNCc2ccccn2)ncn1 (centres undefined)	1.56	-35.2
N#Cc1cccnc1NCCNC(=O)N1CCCC(C(F)(F)F)C1 (centres undefined)	-0.524	-17.9
CC(=O)NCC(=O)N1CCOC2(CCCN(c3cccnc3)C2)C1 (centres undefined)	1.34	-31.3
Cc1nn(C)c(N2CCOCC2)c1CNCc1nccs1	-2.7	28.1
Cc1noc(C)c1CC(=O)OCC(=O)N1CCc2sccc2C1	6.42	-7.79
CCCc1nc(C)c(C(=O)NS(=O)(=O)c2ccc(C#N)cc2)s1	0.836	8.1
Cc1ccc(N2CCN(C(=O)COc3ccccc3)CC2)nn1	-1.15	-66.5
COc1ccc(C2CCCCCN2S(=O)(=O)N(C)C)cc1 (centres undefined)	-8.89	-9.69
CN(C)c1ncccc1CNS(=O)(=O)c1ccccc1F	4.63	-24.7
COc1cccc(COCC(=O)N2CCC(CC(N)=O)CC2)c1	-3.72	32.3

SMILES	Percent Effect [1] [%]	Percent Effect [2] [%]
Cc1ccccc1N1CC2(CCN(S(=O)(=O)c3cccs3)C2)CC1=O (centres undefined)	0.41	-0.82
Cn1ccc(CN2CCC(NC(=O)NC3CCCCC3)CC2)cc1=O	-0.833	-11.2
c1ccc(OC[C@]23COC[C@H]2CN(c2ncccn2)C3)nc1	1.95	-23.2
COc1ccc(C(CO)NC(=O)Nc2cccnc2)cc1 (centres undefined)	-1.35	-19.2
CN(C)CC(=O)N1Cc2nc(C(=O)NCc3ccncc3)oc2C1	4.86	-45
Cc1cc(C)c(CNC(=O)N2CCCC2c2cccn2C)c(=O)[nH]1 (centres undefined)	-3.71	-31.2
O=C(NCCNc1ncccn1)Nc1cc(C(F)(F)F)c[nH]c1=O	-1.25	3.13
CCS(=O)(=O)c1ccccc1N1CCC(NC(=O)c2ccc[nH]2)CC1	-2.04	9.33
Cc1cc(=O)n(CC(=O)NCC2CCCO2)c(-c2ccc(F)cc2)n1 (centres undefined)	5.94	-51.4
Cc1ccc(N2CCCN(C(=O)c3c(C)oc(C)c3C)CC2)nn1	1.16	-1.2
CCc1nccn1C1CCCN(C(=O)CCc2nccs2)C1 (centres undefined)	2.69	16.2
O=C(Nc1ccc(CCN2CCC(O)CC2)cc1)Nc1cccnc1	-0.212	-83.7
O=C(CCC1CCCC1)NCCn1nc(C2CCNC2)c2cccnc21 (centres undefined)	-0.368	-19.4
c1ccc2cc(OCCN3CCn4c(nnc4C4CC4)C3)ccc2c1	3.95	-16.6
CCN(CC1CCCO1)C(=O)Nc1cc(C(=O)OC)ccc1F (centres undefined)	-1.37	15.3
O=C(CCc1cscn1)N1CCCC(n2ccnc2)C1 (centres undefined)	-3.19	-12.2
Cc1noc(C)c1CN1C(=O)[C@H]2CC[C@@H]1CN(Cc1cccnc1N)C2	3.56	-24.1
COc1ccc(C(CNC(=O)Nc2cn[nH]c2)N2CCOCC2)cc1 (centres undefined)	1.21	23.8
CCN(C)c1ncnc2c1CCN(Cc1csc(C)n1)CC2	-3.19	-3.16
Cc1nc(NCCc2ccc(Cl)cc2)cc(C(=O)N2CCCCC2)n1	12.4	-69.6
COCCN(C)CCN1CC2(CCN(C3CCCOC3)CC2)OC1=O (centres undefined)	3.6	-60.6
